“And” between values parts separate entries of the source, which are not always exact repeats. Equal entries are not always repeated. Records with an inconclusive call do not appear. Values without a mark were called inactive. The source made the active and inactive calls. The call rests on the fitted dose curve; in most records, active means well fitted curve in the direction sought with a large enough effect; inconclusive means small, poorly fitted or top-dose-only effect, or another doubt; inactive means no such curve, though single readings can be large; an effect the other way counts as inactive or inconclusive.

The nature of test [1]: Viability qHTS for spleen associated tyrosine kinase inhibitor (SYKi) naive MV4-11 cells (AID 1963823). Further: nearly all actives have a fitted effect of over 40% in size. The essentials:
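Compounds were dispensed acoustically onto plates, MV4-11 cells (SYKi-naive) added at 500 per well, and plates incubated 72 hr at 37 C. CellTiter-Glo was added and luminescence measured after 10 min.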

The nature of test [2]: Viability qHTS for spleen associated tyrosine kinase inhibitor (SYKi) drug resistant MV4-11 cells (AID 1963824). Further: nearly all actives have a fitted effect of over 35% in size. The essentials:
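CellTiter-Glo luminescence, read 10 min after reagent addition, reports viability after a 72 hr compound exposure. Cells are an MV4-11 line made resistant to SYK inhibition, seeded at 500 per well onto compound-containing plates.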
Background: Quantitative high-throughput screening tests each substance at several concentrations.

Test [3] in a line: Quantitative highthroughput screen to assess conditional lethalithy of NOMO1 cells grown in RPMI1640 with untreated serum (RPMI+s) (AID 1963876). Further: nearly all actives have a fitted effect of over 35% in size.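 On Viability: 100% = DMSO wells and 0% = empty wells without cells.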 The essentials:
(§1)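 Each medium arm—HPLM with 10% dialyzed FBS, or RPMI1640 with 5 mM glucose and 10% untreated or dialyzed FBS—was screened against an 11-point, 3-fold compound titration for 48 h at 37 °C, with CellTiter-Glo luminescence as endpoint.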

A short description of test [4]: Quantitative highthroughput screen to assess conditional lethalithy of NOMO1 cells grown in RPMI1640 with dialyzed fetal bovine serum (RPMI+ds) (AID 1963877). Further: nearly all actives have a fitted effect of over 30% in size.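 On Viability: series mostly up to about 46 µM; 100% = DMSO control wells and 0% = empty wells.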 The essentials:
as §1

Test [5] is described as follows: Quantitative highthroughput screen to assess conditional lethalithy of NOMO1 cells grown in Human Plasma-Like Medium with dialyzed fetal bovine serum (HPLM+ds) (AID 1963878). Further: nearly all actives have a fitted effect of over 35% in size.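 On Viability: 100% = DMSO wells and 0% = empty wells on each plate.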 The essentials:
as §1

The nature of test [6]: Quantitative highthroughput screen to assess conditional lethalithy of P12 Ichikawa cells grown in Human Plasma-Like Medium with dialyzed fetal bovine serum (HPLM+ds) (AID 1963879). Further: nearly all actives have a fitted effect of over 35% in size. On Viability: series mostly up to about 46 µM. The note with it: Potency: viability. The essentials: as §1
The nature of test [7]: Quantitative highthroughput screen to assess conditional lethalithy of P12 Ichikawa cells grown in RPMI1640 with dialyzed fetal bovine serum (RPMI+ds) (AID 1963880). Further: nearly all actives have a fitted effect of over 35% in size.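 On Viability: 100% = DMSO wells and 0% = empty wells on each plate.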 The note with it: Potency: P12-Ichikawa viability. In a few lines:
as §1

The nature of test [8]: Quantitative highthroughput screen to assess conditional lethalithy of P12 Ichikawa cells grown in RPMI1640 with untreated serum (RPMI+s) (AID 1963881). Further: nearly all actives have a fitted effect of over 35% in size.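 On Viability: series mostly up to about 46 µM; 100% = DMSO wells and 0% = empty wells without cells.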 As to conditions: Potency: viability. In a few lines:
as §1

Test [9] is described as follows: Quantitative highthroughput screen to assess conditional lethalithy of SEM cells grown in Human Plasma-Like Medium with dialyzed fetal bovine serum (HPLM+ds) (AID 1963882). Further: nearly all actives have a fitted effect of over 35% in size. On Viability: series mostly up to about 46 µM. In a few lines: as §1
Test [10] is described as follows: Quantitative highthroughput screen to assess conditional lethalithy of SEM cells grown in RPMI1640 with unreated serum (RPMI+s) (AID 1963883). Further: nearly all actives have a fitted effect of over 35% in size.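 On Viability: 100% = DMSO wells and 0% = empty wells without cells.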 In a few lines: as §1
Test [11] in a line: Cellular viability qHTS for adrenocortical cancer (ACC) cell line NCI-H295R (AID 1963990). Further: nearly all actives have a fitted effect of over 60% in size. In a few lines:
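Viability of NCI-H295R after 48 h of treatment (final up to 46 uM) measured through cellular ATP luminescence.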

A short description of test [12]: Quantitative highthroughput screen to assess conditional lethalithy of SEM cells grown in RPMI1640 with dialyzed fetal bovine serum (RPMI+ds) (AID 1963884). Further: nearly all actives have a fitted effect of over 35% in size.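 On Viability: series mostly up to about 46 µM; 100% = DMSO control wells and 0% = empty wells without cells.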 The essentials: as §1
A short description of test [13]: Cellular viability qHTS for adrenocortical cancer (ACC) cell line SW-13 (AID 1963989). Further: nearly all actives have a fitted effect of over 65% in size.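 On activity (max response): cells grown in serum-free medium with ITS supplement; on the % scale 0 is the no-effect control and ±100 the full control effect.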 As to conditions: SW-13 ACC cells viability, CellTiter-Glo, 48 h; activity (max response): hits give low values. In a few lines: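 Here, serum-free SW-13 cultures were dosed up to 46 uM. Following 48 h, ATP-dependent luminescence (CellTiter-Glo) reported viable cells, and logistic modeling produced IC50 values.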
Potency means the concentration at half of the fitted maximal effect.

In the case of `O=C(NCc1ccccc1)c1csc(Nc2ccncn2)n1`, the Potency in [1] was 4680 nM (active); in test [2] it was 4.17 µM (active) and 20.6 µM (active); in [3], 3.32 µM (active); in [4] it was 3.72 µM (active); in test [5], 2.35 µM (active); in [6], 6.62 µM (active). For the same compound, the Potency in [7] was 3.72 µM (active); in [8] it was 3.32 µM (active); in test [9], 1.66 µM (active); in test [10], 0.833 µM (active); in test [11], 31.6 µM (active).

As for `Cc1onc(-c2ccccc2Cl)c1C(=O)N[C@@H]1C(=O)N2[C@@H]1SC(C)(C)[C@@H]2C(=O)O`, the Potency result in test [1], in test [2], in test [3], in test [4], in test [5] and in [6] was “inactive” in each case. In addition, the Potency entry in test [7], in test [8], in test [9], in test [10], in test [12] and in test [11] was “inactive” in each case.

Take `CC[C@@]1(O)C(=O)OCc2c1cc1n(c2=O)Cc2cc3cc(O)ccc3nc2-1`: the Potency is 18.6 nM (active) in test [1]; 18.6 nM (active) in test [2]; 0.118 µM (active) in test [3]; 0.148 µM (active) in test [4]; 0.0833 µM (active) in test [5]; 0.0332 µM (active) in test [6]. Further, the Potency in test [7] is 0.0296 µM (active); in [8] it was 0.0296 µM (active); in [9] it was 0.0526 µM (active); in test [12] it was 0.0469 µM (active); in test [13], 0.224 µM (active); in [11], 1.58 µM (active).

As to `c1ccc2c(CCNc3ccc(Nc4ccncc4)cc3)c[nH]c2c1`, the Potency in test [1] is 1.16 µM (active) and 525 nM (active); in test [2], 731 nM (active) and 590 nM (active); in test [3], 16.6 µM (active); in test [4] it was 18.7 µM (active); in [5], 14.8 µM (active); in test [6], 23.5 µM (active). For the same compound, the Potency is 20.9 µM (active) in test [7]; 16.6 µM (active) in test [8]; 0.935 µM (active) in test [9]; 0.833 µM (active) in test [12]; 1.58 µM (active) in [13]; 3.55 µM (active) in test [11].

In the case of `CC(C)C[C@H](NC(=O)CNC(=O)c1cc(Cl)ccc1Cl)B1OC(=O)CC(CC(=O)O)(C(=O)O)O1` (stereo not given in full), the Potency in test [1] was 148 nM (active); in test [2] it was 118 nM (active); in test [3], 0.372 µM (active); in test [4] it was 0.418 µM (active); in [5], 0.372 µM (active); in test [6] it was 0.332 µM (active). Also, the Potency is 0.296 µM (active) in test [7]; 0.296 µM (active) in test [8]; 0.118 µM (active) in [9]; 0.0935 µM (active) in test [10]; 1.41 µM (active) in test [13].

Take `CCOc1ccccc1OCCNC(C)Cc1ccc(OC)c(S(N)(=O)=O)c1` (stereo not given): the Potency result in test [1], in test [2], in [3], in test [4], in test [5] and in [6] was “inactive” in each case. Also, the Potency entry in [7], in test [8], in test [9] and in [12] was “inactive” throughout.

Take `C[C@@H]1C(=O)O[C@H]2CC34[C@H]5C[C@@H](C(C)(C)C)C36[C@H](OC(=O)[C@@H]6O)O[C@@]4(C(=O)O5)[C@]21O` (stereo not given in full): the Potency entry in test [1], in [2], in test [3], in test [4], in test [5] and in test [6] was “inactive” in each case. Moreover, the Potency result in [7], in [8], in test [9], in test [10], in [12] and in [11] was “inactive” each time. Further, in [13], the activity (max response) was -23.3%.

Take `COC(=O)Nc1ccc(-c2nc(N3CCOCC3)c3cnn(C4CCN(Cc5cccnc5)CC4)c3n2)cc1`: the Potency in [1] was 517 nM (active); in [2], 580 nM (active); in test [3], 4.69 µM (active); in test [4], 1.87 µM (active); in test [5] it was 1.05 µM (active); in test [6], 5.9 µM (active). In addition, the Potency in test [7] is 1.48 µM (active); in test [8], 0.469 µM (active); in test [9], 0.662 µM (active); in [10], 0.296 µM (active); in test [12], 0.372 µM (active); in test [11], 5.01 µM (active).

As to `O=C1c2ccccc2-[n+]2ccc3c([nH]c4ccccc43)c21`, the Potency was 820 nM (active) in test [1]; 651 nM (active) in test [2]; 6.62 µM (active) in [3]; 5.9 µM (active) in test [4]; 5.26 µM (active) in test [5]; 8.33 µM (active) in [6]. Further, the Potency in test [7] is 9.35 µM (active); in [8] it was 8.33 µM (active); in test [9] it was 2.64 µM (active); in [10], 3.32 µM (active); in test [13], 2.82 µM (active); in test [11], 2.82 µM (active).

Turning to `Nc1ccccc1NC(=O)c1ccc(CNc2nccc(-c3cccnc3)n2)cc1`, the Potency in [1] was 291 nM (active); in [2], 231 nM (active); in test [3], 2.64 µM (active); in [4], 2.35 µM (active); in test [5], 2.35 µM (active); in [6], 2.09 µM (active). Further, the Potency was 2.35 µM (active) in test [7]; 2.09 µM (active) in test [8]; 0.743 µM (active) in [9]; 0.833 µM (active) in test [10]; 3.98 µM (active) in [13]; 0.355 µM (active) in [11].

`C[C@H]1[C@@H](OC(=O)CCC(=O)O)O[C@@H]2O[C@@]3(C)CC[C@@H]4[C@H](C)CC[C@@H]1[C@@]24OO3`: the Potency in test [1] was 934 nM (active); in test [2], 1160 nM (active); in test [3] it was 1.66 µM (active); in test [4], 1.32 µM (active); in [5], 2.09 µM (active); in [6], 11.8 µM (active). The Potency in [7] is 6.62 µM (active); in [8], 5.26 µM (active); in test [9] it was 4.69 µM (active); in [10] it was 3.72 µM (active); in [12], 4.18 µM (active); in [11], 17.8 µM (active).

Consider `CC(C)(C)c1cc(C(C)(C)C)c(NC(=O)c2c[nH]c3ccccc3c2=O)cc1O`, for which the Potency is 11800 nM (active) in test [1], 7420 nM (active) in [2] and 7.08 µM (active) in test [11]. In addition, the Potency result in test [3], in test [4], in test [5], in [6], in test [7] and in test [8] was “inactive” in each case. The Potency entry in test [9], in [10] and in [12] was “inactive” throughout.

For `OC(Cn1cncn1)(Cn1cncn1)c1ccc(F)cc1F`, the Potency result in test [1], in [2], in test [3], in test [4], in test [5] and in [6] was “inactive” each time. Besides, the Potency entry in test [7], in [8], in test [9], in test [10], in test [12] and in [11] was “inactive” each time.

With `Oc1cc2c(cc1O)C1c3ccc(O)c(O)c3OCC1(O)C2` (stereo not given), the Potency was 16600 nM (active) in test [1] and 14800 nM (active) in test [2]. The Potency result in [3], in [4], in test [5], in test [6], in test [7] and in test [8] was “inactive” each time. In addition, the Potency entry in test [9], in test [12] and in test [11] was “inactive” in each case. Also, the activity (max response) in test [13] was -7.46%.

The values are drawn from PubChem BioAssay (NCATS).
